# Data taken from PubChem BioAssay (NCI).
# The panel holds about 79,000 compounds, 15% with a hit somewhere; the sample as a whole holds those more often. A number with no mark means an inactive call. Active and inactive are the calls of the source. Rule as the data show it: active = growth inhibition above about 70%; inactive = the rest.
# Columns and labels:
# [1] = NCI Yeast Anticancer Drug Screen. Data for the rad52 strain (AID 147);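 also: 0% = growth of vehicle-treated control cultures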; conditions: S. cerevisiae rad52 mutant growth inhibition, active compounds read high
# Method in brief: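 Growth of repair-deficient yeast cells was compared between compound-treated and vehicle-treated cultures to give percent inhibition.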
# [2] = NCI Yeast Anticancer Drug Screen. Data for the wt1 strain (AID 149);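 also: 0% = growth of vehicle-treated wt1 cultures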; conditions: S. cerevisiae wt1 strain (SPY 50644) growth inhibition, active compounds read high
# Method in brief: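 Compounds are added to wt1 yeast cultures. Growth is then measured. Inhibition is expressed relative to vehicle-treated controls.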
# [3] = NCI Yeast Anticancer Drug Screen. Data for the rad50EPP+ strain (AID 151);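 also: 0% = growth of vehicle-treated control cultures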; conditions: S. cerevisiae rad50 mutant strain, active compounds read high
# Method in brief: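 Measured: growth inhibition of rad50EPP+ yeast. Reference: vehicle-treated controls. Screen uses strains with defined genetic alterations in DNA damage repair or cell cycle control.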
# [4] = NCI Yeast Anticancer Drug Screen. Data for the mgt1 strain (AID 153); conditions: S. cerevisiae mgt1 mutant growth inhibition, active compounds read high
# Method in brief: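 Compounds were applied to mgt1 mutant yeast, and growth was then compared against vehicle-treated control cultures to give percent inhibition.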
# [5] = NCI Yeast Anticancer Drug Screen. Data for the rad50 strain (AID 155);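 also: 0% = growth of vehicle-only cultures of the same strain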; conditions: S. cerevisiae rad50 strain growth inhibition, active compounds read high
# Method in brief: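 Inhibition values express reduced yeast growth in compound-treated cultures relative to vehicle-treated controls.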
# [6] = NCI Yeast Anticancer Drug Screen. Data for the mec2-1 strain (AID 157); conditions: S. cerevisiae mec2-1 strain, active compounds read high
# Method in brief: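 Compounds were applied to mec2-1 yeast cells. Their growth was then compared with that of vehicle-treated cultures to give growth inhibition.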
# [7] = NCI Yeast Anticancer Drug Screen. Data for the rad14 strain (AID 159);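 also: 0% = growth of vehicle-treated control cultures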; conditions: S. cerevisiae rad14 strain growth inhibition, active compounds read high
# Method in brief: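 A mutant yeast strain defective in DNA damage repair is treated with compound; inhibition of its growth is scored against untreated, vehicle-exposed cultures.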
# [8] = NCI Yeast Anticancer Drug Screen. Data for the sgs1 mgt1 strain (AID 161);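 also: 0% = growth of cultures given vehicle only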; conditions: S. cerevisiae sgs1 mgt1 strain, active compounds read high
# Method in brief: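 This yeast growth screen uses a strain with defined DNA-repair lesions; compound-treated growth is compared with vehicle-treated growth.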
# [9] = NCI Yeast Anticancer Drug Screen. Data for the CLN2oe strain (AID 163);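 also: 0% = growth of vehicle-only control cultures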; conditions: S. cerevisiae CLN2oe strain, active compounds read high
# Method in brief: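 Cells of an engineered yeast line with disturbed cell-cycle regulation are treated with compound. Inhibition of growth is then calculated relative to the vehicle-treated reference.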
# [10] = NCI Yeast Anticancer Drug Screen. Data for the bub3 strain (AID 167); conditions: S. cerevisiae bub3 mutant strain, active compounds read high
# Method in brief: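 Steps: expose the mutant yeast strain to compound; grow alongside vehicle-treated cultures; measure growth; express inhibition against the vehicle cultures.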
# [11] = NCI Yeast Anticancer Drug Screen. Data for the wt2 strain (AID 169);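 also: 0% = growth of vehicle-treated yeast cultures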; conditions: S. cerevisiae wt2 strain growth inhibition, active compounds read high
# Method in brief: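 Growth of compound-treated yeast is measured and expressed as inhibition relative to vehicle-only controls.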
# [12] = NCI Yeast Anticancer Drug Screen. Data for the mlh1 strain (AID 171);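 also: 0% = growth of vehicle-treated control cultures of the same strain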; conditions: S. cerevisiae mlh1 strain growth inhibition, active compounds read high
# Method in brief: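 Test agents were incubated with yeast bearing a defined DNA damage repair or cell cycle control alteration; values are growth inhibition normalised to vehicle-treated cultures.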
# [13] = NCI Yeast Anticancer Drug Screen. Data for the sgs1 strain (AID 173);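 also: 0% = growth of vehicle-only control cultures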; conditions: S. cerevisiae sgs1 mutant, active compounds read high
# Method in brief: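 Strain with an altered DNA repair or cell cycle pathway exposed to compound. Growth then measured. Value = inhibition versus vehicle control.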
# [14] = NCI Yeast Anticancer Drug Screen. Data for the mlh1 rad18 strain (AID 175); conditions: S. cerevisiae mlh1 rad18 strain growth inhibition, active compounds read high
# Method in brief: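 A repair-deficient yeast strain is exposed to test compound, and growth is scored relative to vehicle-treated controls.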
# [15] = NCI Yeast Anticancer Drug Screen. Data for the rad18 strain (AID 177); conditions: S. cerevisiae rad18 mutant growth inhibition, active compounds read high
# Method in brief: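 DNA-repair-defective yeast; compound treatment; growth inhibition scored against vehicle.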
# [16] = at 5.0 µM (retest, dose inferred, filed as 0.5)
# [17] = at 50.0 µM (retest, dose inferred, filed as 5.0)
structure (smiles),measurement,setting,value
CO[C@H]1C[C@](C)(O)Cc2cc3c(c(O)c21)C(=O)c1c(O)cc2c(c1C3=O)O[C@@H]1O[C@@]2(C)[C@H](O)[C@@H](N(C)C)[C@@H]1O,growth inhibition,[1]; at 1.2 µM,-22%
same,growth inhibition,[1]; at 3.7 µM,-13%
same,growth inhibition,[1]; at 11.0 µM,5%
same,growth inhibition,[1]; at 33.0 µM,60%
same,growth inhibition,[1]; at 100.0 µM,87% (active)
same,growth inhibition,[2]; at 1.2 µM,-38%
same,growth inhibition,[2]; at 3.7 µM,-38%
same,growth inhibition,[2]; at 11.0 µM,-39%
same,growth inhibition,[2]; at 33.0 µM,-44%
same,growth inhibition,[2]; at 100.0 µM,-37%
same,growth inhibition,[3]; at 1.2 µM,-28%
same,growth inhibition,[3]; at 3.7 µM,-5%
same,growth inhibition,[3]; at 11.0 µM,-9%
same,growth inhibition,[3]; at 33.0 µM,-12%
same,growth inhibition,[3]; at 100.0 µM,33%
same,growth inhibition,[4]; at 1.2 µM,-28%
same,growth inhibition,[4]; at 3.7 µM,-23%
same,growth inhibition,[4]; at 11.0 µM,-19%
same,growth inhibition,[4]; at 33.0 µM,-22%
same,growth inhibition,[4]; at 100.0 µM,-32%
same,growth inhibition,[5]; at 1.2 µM,-44%
same,growth inhibition,[5]; at 3.7 µM,-7%
same,growth inhibition,[5]; [16],-11%
same,growth inhibition,[5]; at 11.0 µM,17%
same,growth inhibition,[5]; at 33.0 µM,72% (active)
same,growth inhibition,[5]; [17],75% (active)
same,growth inhibition,[5]; at 50.0 µM,20.9%
same,growth inhibition,[5]; at 100.0 µM,85% (active)
same,growth inhibition,[6]; at 1.2 µM,-19%
same,growth inhibition,[6]; at 3.7 µM,-7%
same,growth inhibition,[6]; [16],-3%
same,growth inhibition,[6]; at 11.0 µM,-21%
same,growth inhibition,[6]; at 33.0 µM,-4%
same,growth inhibition,[6]; [17],-11%
same,growth inhibition,[6]; at 50.0 µM,-11.2%
same,growth inhibition,[6]; at 100.0 µM,-6%
same,growth inhibition,[7]; at 1.2 µM,-32%
same,growth inhibition,[7]; at 3.7 µM,-44%
same,growth inhibition,[7]; at 11.0 µM,-63%
same,growth inhibition,[7]; at 33.0 µM,-53%
same,growth inhibition,[7]; at 100.0 µM,-51%
same,growth inhibition,[8]; [16],-16%
same,growth inhibition,[8]; [17],-1%
same,growth inhibition,[8]; at 50.0 µM,14.3%
same,growth inhibition,[9]; at 1.2 µM,-11%
same,growth inhibition,[9]; at 3.7 µM,-29%
same,growth inhibition,[9]; at 11.0 µM,-8%
same,growth inhibition,[9]; at 33.0 µM,-14%
same,growth inhibition,[9]; at 100.0 µM,-33%
same,growth inhibition,[10]; at 1.2 µM,-15%
same,growth inhibition,[10]; at 3.7 µM,-11%
same,growth inhibition,[10]; [16],-2%
same,growth inhibition,[10]; at 11.0 µM,-30%
same,growth inhibition,[10]; at 33.0 µM,-31%
same,growth inhibition,[10]; [17],15%
same,growth inhibition,[10]; at 50.0 µM,-10.6%
same,growth inhibition,[10]; at 100.0 µM,-20%
same,growth inhibition,[11]; at 1.2 µM,-19%
same,growth inhibition,[11]; at 3.7 µM,-21%
same,growth inhibition,[11]; at 11.0 µM,-26%
same,growth inhibition,[11]; at 33.0 µM,-19%
same,growth inhibition,[11]; at 100.0 µM,-12%
same,growth inhibition,[12]; at 1.2 µM,-42%
same,growth inhibition,[12]; at 3.7 µM,-38%
same,growth inhibition,[12]; at 11.0 µM,-14%
same,growth inhibition,[12]; at 33.0 µM,-36%
same,growth inhibition,[12]; at 100.0 µM,-22%
same,growth inhibition,[13]; at 1.2 µM,-28%
same,growth inhibition,[13]; at 3.7 µM,-28%
same,growth inhibition,[13]; at 11.0 µM,-24%
same,growth inhibition,[13]; at 33.0 µM,-7%
same,growth inhibition,[13]; at 100.0 µM,2%
same,growth inhibition,[14]; [16],-19%
same,growth inhibition,[14]; [17],0%
same,growth inhibition,[14]; at 50.0 µM,73.2% (active)
same,growth inhibition,[15]; at 1.2 µM,-27%
same,growth inhibition,[15]; at 3.7 µM,-27%
same,growth inhibition,[15]; at 11.0 µM,-29%
same,growth inhibition,[15]; at 33.0 µM,-27%
same,growth inhibition,[15]; at 100.0 µM,-18%
